A word on the AC50: it is the concentration giving half of the maximal activity seen.

Active and inactive are the calls of the source. How the source made its calls: active means hit-call score of the fitted dose curve at least 0.9, where 1 is the maximum; inactive means score below 0.9.

Sequence of human Zeta Chain of T Cell Receptor Associated Protein Kinase 70 (ZAP70), ZAP70 (gene 7535) (P43403 whole entry, looked up): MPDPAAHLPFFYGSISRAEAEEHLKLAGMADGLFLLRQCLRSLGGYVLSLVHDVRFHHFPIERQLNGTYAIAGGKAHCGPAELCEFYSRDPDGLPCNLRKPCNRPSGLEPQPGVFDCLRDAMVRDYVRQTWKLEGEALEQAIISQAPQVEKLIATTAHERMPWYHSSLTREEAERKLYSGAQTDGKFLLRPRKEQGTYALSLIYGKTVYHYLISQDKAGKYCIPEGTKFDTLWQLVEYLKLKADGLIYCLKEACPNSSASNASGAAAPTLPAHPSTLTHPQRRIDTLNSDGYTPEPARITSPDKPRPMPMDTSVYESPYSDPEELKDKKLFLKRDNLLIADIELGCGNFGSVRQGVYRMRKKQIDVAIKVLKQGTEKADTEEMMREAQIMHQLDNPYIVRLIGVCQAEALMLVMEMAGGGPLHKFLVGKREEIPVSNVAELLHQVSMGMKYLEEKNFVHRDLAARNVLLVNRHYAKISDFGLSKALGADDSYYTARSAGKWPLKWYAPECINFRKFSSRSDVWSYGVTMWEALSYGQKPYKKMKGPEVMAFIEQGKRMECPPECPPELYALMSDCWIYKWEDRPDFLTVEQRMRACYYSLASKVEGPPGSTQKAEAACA

This assay concerns the target human Zeta Chain of T Cell Receptor Associated Protein Kinase 70 (ZAP70), ZAP70 (gene 7535) (UniProt P43403). In words: NVS_ENZ_hZAP70: NovaScreen (NVS) Enzymatic Assay for human Zeta Chain of T Cell Receptor Associated Protein Kinase 70 (ZAP70). The protocol:
NVS_ENZ_hZAP70 is a biochemical, single-readout assay that uses extracted gene-proteins in a cell-free assay. Measurements were taken 0 hour after chemical dosing in a 96-well plate.NVS_ENZ_hZAP70 is one of one assay component(s) measured or calculated from the NVS_ENZ_hZAP70 assay. It is designed to make measurements of enzyme activity, a form of enzyme reporter, as detected with fluorescence intensity signals by Fluorescence and electrophoretic mobility shift technology.Data from the assay component NVS_ENZ_hZAP70 was analyzed into 1 assay endpoint. This assay endpoint, NVS_ENZ_hZAP70, was analyzed in the positive analysis fitting direction relative to DMSO as the negative control and baseline of activity. Using a type of enzyme reporter, loss-of-signal activity can be used to understand changes in the enzymatic activity as they relate to the gene ZAP70. Furthermore, this assay endpoint can be referred to as a primary readout, because this assay has produced multiple assay endpoints where this one serves a enzymatic activity function. To generalize the intended target to other relatable targets, this assay endpoint is annotated to the kinase intended target family, where the subfamily is non-receptor tyrosine kinase. […]
For `O=S(=O)(O)C(F)(F)C(F)(F)C(F)(F)C(F)(F)C(F)(F)C(F)(F)C(F)(F)C(F)(F)F`, the AC50 was 12.3 µM (active).

For `O=C(O)C(F)(F)C(F)(F)C(F)(F)C(F)(F)C(F)(F)C(F)(F)C(F)(F)F`, the compound was classed as inactive.

The values are drawn from PubChem BioAssay AID2283218 (EPA ToxCast).
